From PubChem BioAssay (NCATS) come the findings set out here.

Molecules are shown by their SMILES. Results filed as inconclusive are left out. Values without a mark were called inactive. Calls of active or inactive are those of the source. The call rests on the fitted dose curve; in most records, active means well fitted inhibition curve with a large enough effect; inconclusive means small, poorly fitted or top-dose-only effect; inactive means flat fitted curve, though single readings scatter.
On the % scale 0 is the no-effect control and ±100 the full control effect.

This assay concerns HaCat. Nature of the assay: Cytotoxic Profiling of Annotated Libraries Using Quantitative High-Throughput Screening (AID 1296008). Further: nearly all actives have a fitted effect of over 60% in size. The conditions noted are these: Five cell lines viability, CellTiter-Glo ATP luminescence, 48-72 h; max response: stronger effect = lower value. A digest of the protocol: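 Cytotoxicity was measured as CellTiter-Glo ATP luminescence, read after 10 min at room temperature. Compound treatment of the cells lasted 48 or 72 hr at 37 degrees Celsius in a qHTS format.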
Background: In ATP-based viability assays light output follows the ATP content of the culture.
In the case of `O=C(CS(=O)Cc1ccco1)NC/C=C\COc1cc(CN2CCCCC2)ccn1` (stereo not drawn), the max response is -5.87%.

Consider `COc1ccc(CCC(C)=O)cc1`, for which the compound was classed as inactive.

In the case of `C[C@@H]1CCC[C@H](C)N1CCCC(O)(c1ccccc1)c1ccccn1` (stereo partly drawn), the call was inactive.

As for `CCCCN(CCCC)C(C(N)=O)c1ccc(OC)cc1` (stereo not drawn), the max response is 2.19%.

Consider `C=CCNc1nc(NCC=C)nc(N2CCN(C(c3ccc(F)cc3)c3ccc(F)cc3)CC2)n1`, for which the max response is 2.53%.

As for `CCCC(CCC)(C(=O)OCC)C(=O)OCC`, the compound was called inactive.

Turning to `CC(NC(CCc1ccccc1)C(=O)O)C(=O)N1C(=O)N(C)CC1C(=O)O` (stereo not drawn), the compound was classed as inactive.

For `CC(C)N(CCC(=O)c1ccc2ccccc2c1)Cc1ccccc1`, the outcome was “inactive; activator”.

Consider `CO[C@]1(NC(=O)CSC(F)F)C(=O)N2C(C(=O)O)=C(CSc3nnnn3CCO)CO[C@H]21`, for which the max response was 4.33%.

As for `CN1Cc2cc(C(=O)N3CCC(C4CCNCC4)CC3)ccc2NC(CC(=O)O)C1=O` (stereo not drawn), the max response was -7.2%.

As for `Clc1ccc2c(c1)Nc1ccccc1S2`, the max response is -13.4%.

With `CN(C)CCCOC1(Cc2ccccc2)CCCCCC1`, the max response was -13.3%.

For the compound `CCCCCC1Nc2cc(C(F)(F)F)c(S(N)(=O)=O)cc2S(=O)(=O)N1` (stereo not drawn), the max response was -13.3%.

`O=C(O)Cn1cnnn1`: the max response was 1.64%.

In the case of `CCn1ccc(NS(=O)(=O)c2ccc(N)cc2)nc1=O`, the compound was classed as inactive.

With `CO/N=C(\C(=O)O)c1csc(NC(=O)CCl)n1`, the compound was called inactive.

With `CNC[C@H](O)[C@@H](O)[C@H](O)[C@H](O)CO`, the max response is -3.04%.

Turning to `O=C(CCCl)NCCc1ccccc1`, the max response was 0.301%.
